Test results as given in ChEMBL document CHEMBL2218924, “A broad activity screen in support of a chemogenomic map for kinase signalling research and drug discovery” (Biochem J, 2013).

Assays:
[1] = target: Calcium/calmodulin-dependent protein kinase type 1 (Homo sapiens) (UniProt Q14012); conditions: at 1 µM
[2] = target: Calcium/calmodulin-dependent protein kinase type 1 (Homo sapiens) (UniProt Q14012); conditions: at 10 µM
[3] = target: Calcium/calmodulin-dependent protein kinase type II subunit beta (Homo sapiens) (UniProt Q13554); conditions: at 1 µM
Calcium/calmodulin-dependent protein kinase type II subunit beta (Homo sapiens), sequence (Q13554 whole entry): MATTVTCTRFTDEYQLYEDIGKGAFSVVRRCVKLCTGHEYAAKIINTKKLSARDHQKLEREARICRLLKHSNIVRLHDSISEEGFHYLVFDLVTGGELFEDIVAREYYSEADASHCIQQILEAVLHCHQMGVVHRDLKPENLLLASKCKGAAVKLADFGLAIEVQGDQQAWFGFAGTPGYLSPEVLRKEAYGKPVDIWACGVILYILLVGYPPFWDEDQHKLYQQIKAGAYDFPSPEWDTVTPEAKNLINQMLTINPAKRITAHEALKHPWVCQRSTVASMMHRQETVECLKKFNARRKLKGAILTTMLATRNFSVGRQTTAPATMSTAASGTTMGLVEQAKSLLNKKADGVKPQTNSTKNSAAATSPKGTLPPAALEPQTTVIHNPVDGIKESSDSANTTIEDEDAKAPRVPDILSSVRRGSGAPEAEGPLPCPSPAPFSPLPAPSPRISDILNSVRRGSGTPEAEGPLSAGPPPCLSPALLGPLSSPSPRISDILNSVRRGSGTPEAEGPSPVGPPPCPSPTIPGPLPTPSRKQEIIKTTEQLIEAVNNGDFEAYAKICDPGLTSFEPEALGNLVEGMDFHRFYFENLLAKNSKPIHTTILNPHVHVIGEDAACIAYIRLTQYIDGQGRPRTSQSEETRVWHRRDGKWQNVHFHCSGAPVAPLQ

[4] = target: Calcium/calmodulin-dependent protein kinase type II subunit beta (Homo sapiens) (UniProt Q13554); conditions: at 10 µM
[5] = target: Calcium/calmodulin-dependent protein kinase type II subunit gamma (Homo sapiens) (UniProt Q13555); conditions: at 1 µM
Calcium/calmodulin-dependent protein kinase type II subunit gamma (Homo sapiens), sequence (Q13555 whole entry): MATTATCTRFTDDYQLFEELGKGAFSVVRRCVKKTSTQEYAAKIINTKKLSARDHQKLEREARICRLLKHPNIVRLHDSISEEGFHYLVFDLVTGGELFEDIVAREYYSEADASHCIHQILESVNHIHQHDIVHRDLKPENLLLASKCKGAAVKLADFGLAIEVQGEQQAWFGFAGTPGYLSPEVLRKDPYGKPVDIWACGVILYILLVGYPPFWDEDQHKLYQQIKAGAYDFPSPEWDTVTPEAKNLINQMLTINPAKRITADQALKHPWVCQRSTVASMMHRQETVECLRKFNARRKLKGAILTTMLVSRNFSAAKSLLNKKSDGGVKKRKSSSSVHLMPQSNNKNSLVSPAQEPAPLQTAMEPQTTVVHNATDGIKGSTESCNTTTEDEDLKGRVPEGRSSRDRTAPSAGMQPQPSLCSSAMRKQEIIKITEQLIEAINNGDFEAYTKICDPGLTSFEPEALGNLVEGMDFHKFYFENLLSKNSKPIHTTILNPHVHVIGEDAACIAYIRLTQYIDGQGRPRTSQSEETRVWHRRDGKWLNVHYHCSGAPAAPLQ

[6] = target: Calcium/calmodulin-dependent protein kinase type II subunit gamma (Homo sapiens) (UniProt Q13555); conditions: at 10 µM
[7] = target: Calcium/calmodulin-dependent protein kinase type II subunit delta (Homo sapiens) (UniProt Q13557); conditions: at 1 µM
Calcium/calmodulin-dependent protein kinase type II subunit delta (Homo sapiens), sequence (Q13557 whole entry): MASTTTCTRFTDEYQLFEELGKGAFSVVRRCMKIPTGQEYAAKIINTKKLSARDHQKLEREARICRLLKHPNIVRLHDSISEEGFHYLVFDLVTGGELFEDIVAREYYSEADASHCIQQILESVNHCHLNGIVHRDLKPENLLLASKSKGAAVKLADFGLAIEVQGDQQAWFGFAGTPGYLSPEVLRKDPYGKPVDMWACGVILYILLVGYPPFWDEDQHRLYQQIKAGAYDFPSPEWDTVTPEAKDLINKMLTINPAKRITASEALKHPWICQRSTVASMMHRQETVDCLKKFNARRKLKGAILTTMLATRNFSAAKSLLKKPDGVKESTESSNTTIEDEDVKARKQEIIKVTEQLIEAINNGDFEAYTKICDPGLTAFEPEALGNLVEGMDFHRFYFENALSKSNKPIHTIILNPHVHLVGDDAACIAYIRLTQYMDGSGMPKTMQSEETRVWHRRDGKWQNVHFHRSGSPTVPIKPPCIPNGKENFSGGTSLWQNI

[8] = target: Calcium/calmodulin-dependent protein kinase type II subunit delta (Homo sapiens) (UniProt Q13557); conditions: at 10 µM
[9] = target: T1, Calcium/calmodulin-dependent protein kinase type IV (Homo sapiens) (UniProt Q16566); conditions: at 1 µM
T1 sequence (whole entry): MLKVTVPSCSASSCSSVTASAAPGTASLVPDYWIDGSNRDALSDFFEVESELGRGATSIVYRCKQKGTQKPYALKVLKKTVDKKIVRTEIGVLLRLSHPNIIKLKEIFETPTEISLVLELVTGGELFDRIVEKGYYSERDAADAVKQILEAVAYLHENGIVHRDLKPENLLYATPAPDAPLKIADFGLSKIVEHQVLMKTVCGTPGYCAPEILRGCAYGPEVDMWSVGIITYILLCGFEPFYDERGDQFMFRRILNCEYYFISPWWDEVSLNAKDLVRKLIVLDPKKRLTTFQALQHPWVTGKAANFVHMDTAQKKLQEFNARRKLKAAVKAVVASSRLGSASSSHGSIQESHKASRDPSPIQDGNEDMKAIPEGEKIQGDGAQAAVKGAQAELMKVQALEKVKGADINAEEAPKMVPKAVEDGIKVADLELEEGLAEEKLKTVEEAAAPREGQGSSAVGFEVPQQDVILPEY

[10] = target: T1, Calcium/calmodulin-dependent protein kinase type IV (Homo sapiens); conditions: at 10 µM

Calcium/calmodulin-dependent protein kinase type 1 (Homo sapiens), sequence (Q14012 whole entry, looked up): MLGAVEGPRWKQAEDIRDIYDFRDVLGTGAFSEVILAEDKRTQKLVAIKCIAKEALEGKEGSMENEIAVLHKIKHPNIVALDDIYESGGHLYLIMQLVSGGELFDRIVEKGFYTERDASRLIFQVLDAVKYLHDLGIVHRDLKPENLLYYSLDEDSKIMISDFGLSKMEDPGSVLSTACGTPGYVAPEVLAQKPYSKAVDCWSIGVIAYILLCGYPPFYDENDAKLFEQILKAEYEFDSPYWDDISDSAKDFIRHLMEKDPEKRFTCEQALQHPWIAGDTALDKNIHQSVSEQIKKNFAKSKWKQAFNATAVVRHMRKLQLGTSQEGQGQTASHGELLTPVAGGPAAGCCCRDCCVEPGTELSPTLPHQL

O=C(O)/C=C/c1cc(Br)c(Br)c(Br)c1Br
residual activity [1]: 102%
residual activity [2]: 74%
residual activity [3]: 78%
residual activity [4]: 39%
residual activity [5]: 98%
residual activity [6]: 31%
residual activity [7]: 83%
residual activity [8]: 26%
residual activity [9]: 94%
residual activity [10]: 80%

CC(C)N(CCC(=O)c1ccc2ccccc2c1)Cc1ccccc1
residual activity [1]: 100%
residual activity [2]: 80%
residual activity [3]: 88%
residual activity [4]: 84%

O=C1NC(=O)C(c2cn(CCCn3ccnc3)c3ccccc23)=C1Nc1ccccc1
residual activity [1]: 106%
residual activity [2]: 53%
residual activity [3]: 77%
residual activity [4]: 45%
residual activity [7]: 77%
residual activity [8]: 23%
residual activity [9]: 106%
residual activity [10]: 74%

Nc1ncnc2c1c(-c1ccc(Oc3ccccc3)cc1)cn2C1CCCC1
residual activity [1]: 95%
residual activity [2]: 29%
residual activity [3]: 83%
residual activity [4]: 57%
residual activity [6]: 72%
residual activity [7]: 98%
residual activity [8]: 68%
residual activity [9]: 112%
residual activity [10]: 85%

NC(=O)Nc1sc(-c2ccc(F)cc2)cc1C(N)=O
residual activity [1]: 74%
residual activity [2]: 18%
residual activity [3]: 86%
residual activity [4]: 40%
residual activity [5]: 82%
residual activity [6]: 32%
residual activity [7]: 83%
residual activity [8]: 31%
residual activity [10]: 72%

COc1cc2ncnc(Nc3cccc(Cl)c3)c2cc1OC
residual activity [1]: 108%
residual activity [2]: 62%
residual activity [4]: 60%
residual activity [5]: 45%
residual activity [6]: 5%
residual activity [7]: 60%
residual activity [8]: 18%

Cn1c2ccccc2c2c3c(c4c5ccccc5n(CCC#N)c4c21)CNC3=O
residual activity [1]: 80%
residual activity [2]: 32%
residual activity [3]: 11%
residual activity [4]: 10%
residual activity [5]: 2%
residual activity [6]: -5%
residual activity [7]: 1%
residual activity [8]: 1%
residual activity [9]: 100%
residual activity [10]: 58%

CCN(CC)CCNC(=O)c1c(C)[nH]c(/C=C2\C(=O)Nc3ccc(Cl)cc32)c1C
residual activity [1]: 51%
residual activity [2]: -2%
residual activity [3]: 8%
residual activity [4]: 1%
residual activity [5]: 3%
residual activity [6]: 0%
residual activity [7]: 3%
residual activity [8]: 1%

O=C(NC(NC(=S)Nc1ccc(F)c([N+](=O)[O-])c1)C(Cl)(Cl)Cl)C(c1ccccc1)c1ccccc1 (stereo not drawn)
residual activity [1]: 99%
residual activity [2]: 91%
residual activity [3]: 91%
residual activity [4]: 72%
residual activity [5]: 99%
residual activity [6]: 89%
residual activity [7]: 99%
residual activity [8]: 82%

c1ccc(-c2cnc(Nc3ccc(OCCN4CCCC4)cc3)s2)cc1
residual activity [1]: 101%
residual activity [2]: 41%
residual activity [3]: 48%
residual activity [4]: 7%
residual activity [5]: 19%
residual activity [6]: -1%
residual activity [7]: 22%
residual activity [8]: 4%

Nc1ncnc2[nH]nc(Nc3ccc(F)cc3)c12
residual activity [1]: 91%
residual activity [2]: 72%
residual activity [3]: 67%
residual activity [4]: 20%
residual activity [6]: 30%
residual activity [7]: 77%
residual activity [8]: 26%
residual activity [9]: 100%
residual activity [10]: 104%

O=C1NC(=O)c2c1c1c3ccccc3[nH]c1n1cncc21
residual activity [1]: 61%
residual activity [2]: 36%
residual activity [3]: 22%
residual activity [4]: 14%
residual activity [5]: 15%
residual activity [6]: 7%
residual activity [7]: 12%
residual activity [8]: 6%
residual activity [9]: 61%
residual activity [10]: 62%

O=C1Nc2ccc(Cl)cc2/C1=C/c1cc(Cl)c(O)c(Cl)c1
residual activity [1]: 96%
residual activity [2]: 63%
residual activity [3]: 69%
residual activity [4]: 23%
residual activity [5]: 62%
residual activity [6]: 10%
residual activity [7]: 69%
residual activity [8]: 10%

NCCNc1ncc(C(N)=O)c(Nc2cccc(C(F)(F)F)c2)n1
residual activity [1]: 20%
residual activity [2]: -5%
residual activity [3]: 73%
residual activity [4]: 23%
residual activity [5]: 55%
residual activity [6]: 3%
residual activity [7]: 51%
residual activity [8]: 9%
residual activity [9]: 114%
residual activity [10]: 72%

O=c1cc(N2CCOCC2)oc2c1ccc1ccccc12
residual activity [1]: 104%
residual activity [2]: 72%
residual activity [3]: 103%
residual activity [4]: 72%
residual activity [5]: 104%
residual activity [6]: 81%
residual activity [7]: 99%
residual activity [8]: 75%
residual activity [10]: 103%

Nc1n[nH]c2nc3ccccc3nc12
residual activity [1]: 87%
residual activity [2]: 68%
residual activity [3]: 75%
residual activity [4]: 16%
residual activity [5]: 86%
residual activity [6]: 28%
residual activity [7]: 86%
residual activity [8]: 36%
residual activity [9]: 121%
residual activity [10]: 87%

O=C1NC(=O)C(c2cn(CCCO)c3ncccc23)=C1c1cnccn1
residual activity [1]: 93%
residual activity [2]: 97%
residual activity [3]: 75%
residual activity [4]: 70%
residual activity [5]: 88%
residual activity [6]: 74%
residual activity [7]: 80%
residual activity [8]: 64%

Nc1ncnc2c1cnn2-c1ccccc1
residual activity [1]: 99%
residual activity [2]: 69%
residual activity [4]: 35%
residual activity [5]: 91%
residual activity [6]: 51%
residual activity [7]: 98%
residual activity [8]: 63%
residual activity [9]: 125%
residual activity [10]: 92%

Cn1sc(=O)n(Cc2ccccc2)c1=O
residual activity [1]: 75%
residual activity [2]: 67%
residual activity [3]: 92%
residual activity [4]: 83%
residual activity [7]: 98%
residual activity [8]: 90%
residual activity [9]: 73%
residual activity [10]: 51%

CC(C)c1nn(-c2c(Cl)cccc2Cl)c2nc(Cc3ccc(OCCO)cc3)[nH]c(=O)c12
residual activity [1]: 90%
residual activity [2]: 91%
residual activity [3]: 91%
residual activity [4]: 59%
residual activity [5]: 95%
residual activity [6]: 60%
residual activity [7]: 94%
residual activity [8]: 67%
residual activity [10]: 82%

COc1ccc(-c2cnc3c(-c4ccsc4)cnn3c2)cc1
residual activity [1]: 88%
residual activity [2]: 80%
residual activity [3]: 93%
residual activity [4]: 89%
residual activity [5]: 71%
residual activity [6]: 79%
residual activity [7]: 80%
residual activity [8]: 87%

COc1ccc2c(c1)c(C1=C(c3c[nH]c4ccccc34)C(=O)NC1=O)cn2CCCN(C)C
residual activity [1]: 96%
residual activity [2]: 45%
residual activity [3]: 80%
residual activity [4]: 28%
residual activity [5]: 62%
residual activity [6]: 10%
residual activity [7]: 42%
residual activity [8]: 8%
residual activity [9]: 105%
residual activity [10]: 61%

CC(C)(C)n1nc(Cc2cccc3ccccc23)c2c(N)ncnc21
residual activity [1]: 105%
residual activity [2]: 88%
residual activity [3]: 89%
residual activity [4]: 68%
residual activity [5]: 106%
residual activity [6]: 78%
residual activity [7]: 106%
residual activity [8]: 78%
residual activity [9]: 122%
residual activity [10]: 74%

O=C(CCCc1ccc(-c2ccccc2F)cc1)Nc1ccc(O)cc1
residual activity [1]: 92%
residual activity [2]: 73%
residual activity [3]: 100%
residual activity [4]: 89%
residual activity [5]: 106%
residual activity [6]: 75%
residual activity [7]: 109%
residual activity [8]: 78%
residual activity [9]: 104%
